The values below come from ChEMBL document CHEMBL4808148, “HDAC6 screening dataset using tau-based substrate in an enzymatic assay yields selective inhibitors and activators” (2021).

Out of some 5,600 compounds screened, about 390 (7%) showed an effect of 50% or more. Shown is part of a subset that was picked to be rich in strong results.

In this experiment the target is T1, Protein deacetylase HDAC6 (Homo sapiens) (UniProt Q9UBN7).
T1 sequence (whole entry): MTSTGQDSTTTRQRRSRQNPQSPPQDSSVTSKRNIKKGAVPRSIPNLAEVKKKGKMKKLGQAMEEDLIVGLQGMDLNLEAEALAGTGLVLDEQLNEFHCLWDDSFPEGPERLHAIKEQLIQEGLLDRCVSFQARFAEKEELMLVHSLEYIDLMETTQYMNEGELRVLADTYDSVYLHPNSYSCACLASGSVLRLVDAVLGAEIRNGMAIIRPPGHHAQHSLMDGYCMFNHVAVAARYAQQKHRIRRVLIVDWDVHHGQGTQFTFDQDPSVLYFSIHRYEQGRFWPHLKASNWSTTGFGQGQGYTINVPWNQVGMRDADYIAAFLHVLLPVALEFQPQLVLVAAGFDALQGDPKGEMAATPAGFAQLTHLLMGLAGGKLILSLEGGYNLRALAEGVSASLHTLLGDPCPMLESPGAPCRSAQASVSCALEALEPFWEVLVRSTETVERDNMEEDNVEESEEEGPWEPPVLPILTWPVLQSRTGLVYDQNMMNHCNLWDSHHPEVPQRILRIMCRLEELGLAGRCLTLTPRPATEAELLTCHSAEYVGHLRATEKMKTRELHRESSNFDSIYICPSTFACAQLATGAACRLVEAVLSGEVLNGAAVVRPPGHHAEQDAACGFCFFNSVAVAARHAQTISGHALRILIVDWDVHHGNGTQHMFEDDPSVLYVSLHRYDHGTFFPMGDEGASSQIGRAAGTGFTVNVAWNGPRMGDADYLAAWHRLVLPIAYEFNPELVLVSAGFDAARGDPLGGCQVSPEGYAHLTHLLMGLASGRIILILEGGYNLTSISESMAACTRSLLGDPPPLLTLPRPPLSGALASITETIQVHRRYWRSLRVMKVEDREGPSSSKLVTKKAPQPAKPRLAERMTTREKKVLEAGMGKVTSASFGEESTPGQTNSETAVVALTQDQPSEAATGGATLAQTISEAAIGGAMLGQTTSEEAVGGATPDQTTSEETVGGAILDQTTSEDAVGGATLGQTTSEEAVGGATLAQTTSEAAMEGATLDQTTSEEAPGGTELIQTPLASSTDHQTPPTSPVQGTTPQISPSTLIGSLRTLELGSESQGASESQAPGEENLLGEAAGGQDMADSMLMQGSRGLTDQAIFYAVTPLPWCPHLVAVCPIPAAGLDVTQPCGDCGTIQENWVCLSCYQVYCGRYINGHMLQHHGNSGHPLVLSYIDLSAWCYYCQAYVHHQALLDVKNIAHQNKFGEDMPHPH
The note with it: at 10 µM.
By inhibition is commonly meant the change of the read-out against control, counted positive when it falls. For the molecule `CC(C)(C)c1ccc(CN(Cc2cccc(OCC(=O)O)c2)S(=O)(=O)c2cccnc2)cc1`, the inhibition was determined as 3.1%. Consider `Nc1cc(C(F)(F)F)c(-c2nc(N3CCOCC3)nc(N3CCOCC3)n2)cn1`, for which the inhibition was determined as -6.25%. With `O=C(O)CNC(=O)c1ccccc1`, the inhibition worked out at 17.6%.

`O=C(NCC1(N2CCN(c3ccccc3)CC2)CCOCC1)c1cccnc1Sc1ccccc1`: the inhibition came to 8.43%. For `COc1ccc(CC(=O)NC(N/C(=N/C#N)Nc2cccc3ncccc23)C(C)(C)C)cc1OC` (stereo unspecified), the inhibition was found to be 17.5%.

Consider `Nc1c2c(nc3ccccc13)CCCC2O` (stereo unspecified), for which the inhibition stood at 7.55%. Consider `COc1ccc2cc1Oc1cc3c(cc1OC)CC[N+](C)(C)[C@H]3Cc1ccc(cc1)Oc1c(OC)c(OC)cc3c1[C@@H](C2)[N+](C)(C)CC3`, for which the inhibition was 16.5%. For the molecule `CS(=O)(=O)N1CCN(Cc2cc3nc(-c4cccc5[nH]ncc45)nc(N4CCOCC4)c3s2)CC1`, the inhibition came out at 11.1%.

`COc1cccc(-c2cc(NCc3ccc4c(c3)OCO4)nc(N)n2)c1`: the inhibition was determined as 68.7%. On to `CC(=O)Nc1ccc(NC(=S)NC(=O)c2ccc(C(C)(C)C)cc2)cc1`, for which the inhibition is -1.57%. For `C[C@H](NC(=O)Cc1cc(F)cc(F)c1)C(=O)N[C@H](C(=O)OC(C)(C)C)c1ccccc1` the value was 17.3%. On to `NS(=O)(=O)c1cc2c(cc1Cl)NCNS2(=O)=O`, for which the inhibition amounted to -9.26%. For `CCOc1cc2ncc(C#N)c(Nc3ccc(OCc4cccc(F)c4)c(Cl)c3)c2cc1NC(=O)/C=C/CN(C)C` the value was -4.4%; for `O=C1C(O)=C(O)C(=O)C(O)=C1O`, 1.19%; for `CC[C@H](CO)Nc1nc(NCc2ccc(-c3ccccn3)cc2)c2ncn(C(C)C)c2n1`, 22.9%.

For `Nc1nc2c(c(N3CCNCC3)n1)CCC1=C2[C@@H]2CCCC[C@@H]2O1`, the inhibition stood at -3.26%. With `Cc1cc(C)c(N(Cc2ccccc2)S(=O)(=O)c2ccc(OCCNC(=O)c3cc4ccccc4o3)cc2)c(C(=O)NO)c1`, the inhibition came to 71.8%. Regarding `CNC(=O)c1ccccc1Sc1ccc2c(/C=C/c3ccccn3)n[nH]c2c1`, the inhibition stood at 105%.

For `C=CCOc1ccc(CC(=O)O)cc1Cl`, the inhibition was 9.47%. Take `O=C(O)c1cccnc1C(=O)O`: the inhibition is -0.23%. `O=[N+]([O-])c1ccc2c(c1)S(=O)(=O)C=C2`: the inhibition was 20.7%. The same measure for `Cc1cc(Cn2nnc3c(-c4ccco4)nc(N)nc32)ccc1N`: -1.08%; for `COc1ccc(Cl)c(Nc2ncnc3cc(OCC4CCN(C)CC4)c(OC)cc23)c1`: 6.69%; for `c1ccc(Oc2cccnc2)cc1`: 10.2%. `C[C@@](Cc1ccc(O)c(O)c1)(NN)C(=O)O`: the inhibition was -8.77%.

In the case of `NC(=O)N/N=C/c1ccc(Oc2ccc(F)cc2)cc1`, the inhibition is 2.96%. For the molecule `CN(NC(=O)CC(=O)NN(C)C(=S)c1ccccc1)C(=S)c1ccccc1`, the inhibition came out at 1.95%. For the molecule `C[C@H](NC(=O)/C(C#N)=C/c1ccc(O)c(O)c1)c1ccccc1`, the inhibition worked out at 30.1%.

On to `Cc1nc(C#Cc2ccnc(Cl)c2)c(C)n1-c1ccc(F)cc1`, for which the inhibition amounted to 5.29%.

As to `CCNC(=O)N1CCN(CCCC(c2ccc(F)cc2)c2ccc(F)cc2)CC1`, the inhibition was -5.99%. With `Cc1cc(C)n(-c2cccc([C@H](CC(=O)O)CN3CC[C@@H](CCc4ccc5c(n4)NCCC5)C3)c2)n1`, the inhibition came out at -4.01%.
